Consider 17 compounds from PubChem BioAssay.

Experiment [1] concerns Plasmodium falciparum Sir2 (PF13_0152, Sir2A). As to the kind of experiment: pfSir2 binders on small-molecule microarrays, primary screen, biochemical, small-molecule microarray, 635 nm fluorescence (AID 1098).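 Note: score merges spot fluorescence intensity with its signal-to-noise ratio.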 The following applies: small-molecule microarray binding, fluorescence 635 nm; higher = more signal.
The nature of experiment [2]: small-molecule microarray binders of probe aDKK1, primary screen, biochemical, biotinylated probe, 635/667 nm fluorescence (AID 1099).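 Note: score merges 667nm spot fluorescence with signal to noise across triplicate slides; reference of the scale not given here.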 The following applies: higher = more signal.
A short description of experiment [3]: small-molecule microarray binders of probe aCHRDL2, primary screen, biochemical, biotinylated probe, 635/667 nm fluorescence (AID 1100). To be noted: higher = more signal.
Experiment [4] in a line: splicing luciferase reporter signal modulators, primary screen, spliceosome inhibition project, cell-based, HEK293, splice +/- reporter (AID 1101).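 Note: HEK293 cells carrying a splicing-competent luciferase reporter gene; test concentration not given here.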 The following applies: luminescence, 24 h, higher = more signal, called active from +8 up or from −8 down. (In general: Reporter assays use an easily measured gene product as a stand-in for the process of interest.)
Experiment [5] addresses Fibroblast growth factor 10 (Homo sapiens) (UniProt O15520). As to the kind of experiment: FGF10 binders on small-molecule microarrays, primary screen, biochemical, small-molecule microarray, 635 nm fluorescence (AID 1102). The following applies: FGF10 binding, fluorescence 635 nm, higher = more signal.
Experiment [6] concerns glycogen synthase kinase-3 (GSK3A per assay name; protocol says GSK3B). As to the kind of experiment: GSK3 binders on small-molecule microarrays, primary screen, biochemical, small-molecule microarray, 635 nm fluorescence, GSK3A (AID 1103). Note: the record names both GSK3A and GSK3B. To be noted: small-molecule microarray binding, fluorescence 635 nm; higher = more signal.
For experiment [7], the target named is Epidermal growth factor receptor (Homo sapiens) (UniProt P00533). As to the kind of experiment: EGFR binders on small-molecule microarrays, primary screen, biochemical, small-molecule microarray, 635 nm fluorescence (AID 1104).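 Note: score merges 667 nm emission intensity with spot signal to noise over triplicate slides.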 The following applies: EGFR binding, higher = more signal.
The target of experiment [8] is Follistatin-related protein 3 (Homo sapiens) (UniProt O95633). As to the kind of experiment: FSTL3 binders on small-molecule microarrays, primary screen, biochemical, small-molecule microarray, 635 nm fluorescence (AID 1105).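 Note: score merges emission near 667 nm and signal to noise per printed spot across three slides.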 The following applies: FSTL3 binding, higher = more signal.
In experiment [9] the target is Dickkopf-related protein 1 (Homo sapiens) (UniProt O94907). As to the kind of experiment: DKK1 binders on small-molecule microarrays, primary screen, biochemical, small-molecule microarray, 635 nm fluorescence scan (AID 1106).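 Note: score merges emission near 667 nm with signal to noise over three replicate slides.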 The following applies: DKK1 binding, higher = more signal.
Experiment [10] relates to Inhibin beta A chain (activin A). As to the kind of experiment: INHBA (activin A) binders on microarrays, primary screen, biochemical, small-molecule microarray, 635 nm fluorescence scan (AID 1107).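 Note: mouse activin A protein probed at 4.33 µg/mL on printed slides; score merges bound-protein fluorescence near 667 nm with spot signal-to-noise.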 The following applies: small-molecule microarray binding, higher = more signal.

Activity calls are given as the source filed them.

Epidermal growth factor receptor (Homo sapiens), sequence (P00533 whole entry, looked up): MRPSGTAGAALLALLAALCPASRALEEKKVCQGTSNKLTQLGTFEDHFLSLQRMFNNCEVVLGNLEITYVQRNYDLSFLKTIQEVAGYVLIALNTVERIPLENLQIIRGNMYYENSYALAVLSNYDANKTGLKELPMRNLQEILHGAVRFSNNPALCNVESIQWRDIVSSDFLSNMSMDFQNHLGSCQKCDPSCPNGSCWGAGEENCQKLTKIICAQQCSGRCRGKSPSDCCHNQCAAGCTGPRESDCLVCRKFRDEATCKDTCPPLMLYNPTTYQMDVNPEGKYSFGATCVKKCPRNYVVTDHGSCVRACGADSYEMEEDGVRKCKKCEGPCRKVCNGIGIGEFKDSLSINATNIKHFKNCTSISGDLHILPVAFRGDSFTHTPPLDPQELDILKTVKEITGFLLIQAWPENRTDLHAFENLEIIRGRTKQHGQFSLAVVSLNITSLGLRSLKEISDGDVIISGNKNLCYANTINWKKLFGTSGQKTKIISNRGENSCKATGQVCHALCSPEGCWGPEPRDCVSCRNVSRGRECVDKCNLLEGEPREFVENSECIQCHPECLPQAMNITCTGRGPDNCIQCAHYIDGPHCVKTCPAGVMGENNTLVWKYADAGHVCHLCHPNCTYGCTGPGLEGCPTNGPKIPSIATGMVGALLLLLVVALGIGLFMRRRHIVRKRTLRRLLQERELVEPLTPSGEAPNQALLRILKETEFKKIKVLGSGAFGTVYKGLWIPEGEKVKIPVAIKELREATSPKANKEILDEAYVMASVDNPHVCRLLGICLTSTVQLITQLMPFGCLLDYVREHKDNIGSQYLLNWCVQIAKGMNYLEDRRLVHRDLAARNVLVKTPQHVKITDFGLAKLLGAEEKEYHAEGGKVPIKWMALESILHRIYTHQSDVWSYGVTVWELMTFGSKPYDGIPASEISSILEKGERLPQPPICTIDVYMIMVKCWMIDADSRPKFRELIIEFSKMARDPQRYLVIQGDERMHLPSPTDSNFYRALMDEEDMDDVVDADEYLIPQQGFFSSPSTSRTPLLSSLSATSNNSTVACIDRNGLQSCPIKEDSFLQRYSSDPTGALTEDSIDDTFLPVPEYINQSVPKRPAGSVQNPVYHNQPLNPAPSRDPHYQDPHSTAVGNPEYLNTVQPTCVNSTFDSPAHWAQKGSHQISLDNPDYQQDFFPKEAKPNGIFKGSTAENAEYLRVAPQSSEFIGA
Fibroblast growth factor 10 (Homo sapiens), sequence (O15520 whole entry, looked up): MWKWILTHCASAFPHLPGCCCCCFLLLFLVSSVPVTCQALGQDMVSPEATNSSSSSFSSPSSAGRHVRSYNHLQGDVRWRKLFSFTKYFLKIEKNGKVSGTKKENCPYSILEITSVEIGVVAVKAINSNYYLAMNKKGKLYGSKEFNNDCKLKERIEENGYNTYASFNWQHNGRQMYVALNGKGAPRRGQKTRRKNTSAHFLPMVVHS
Follistatin-related protein 3 (Homo sapiens), sequence (O95633 whole entry, looked up): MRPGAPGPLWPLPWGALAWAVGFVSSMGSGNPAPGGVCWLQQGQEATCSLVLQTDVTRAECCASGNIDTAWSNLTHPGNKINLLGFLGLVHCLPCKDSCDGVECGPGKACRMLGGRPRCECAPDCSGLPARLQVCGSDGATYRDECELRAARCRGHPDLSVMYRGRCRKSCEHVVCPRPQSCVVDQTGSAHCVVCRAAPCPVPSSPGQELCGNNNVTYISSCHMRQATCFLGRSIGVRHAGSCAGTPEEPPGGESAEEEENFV
Dickkopf-related protein 1 (Homo sapiens), sequence (O94907 whole entry, looked up): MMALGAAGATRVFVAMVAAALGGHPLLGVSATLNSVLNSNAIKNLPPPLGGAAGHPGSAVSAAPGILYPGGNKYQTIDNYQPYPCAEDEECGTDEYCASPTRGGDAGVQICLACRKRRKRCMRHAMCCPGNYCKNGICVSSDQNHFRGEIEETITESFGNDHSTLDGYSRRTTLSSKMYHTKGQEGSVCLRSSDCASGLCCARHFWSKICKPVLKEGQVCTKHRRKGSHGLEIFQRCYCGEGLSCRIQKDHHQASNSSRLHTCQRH

In the case of `CC1CC/C=C\[C@H]2OC34C=CCN(CCN5CCOCC5)C(=O)[C@H]3N(C(C)CO)C(=O)[C@@H]4C2C(=O)O1` (stereo not given in full), the composite z-score in experiment [1] was 0.489; in [2] it was -0.356; in experiment [3], -0.415; in experiment [5], -0.42; in experiment [6], -0.42; in experiment [7], -0.599. Further, the composite z-score in experiment [8] is -0.214; in experiment [9], -0.0076; in experiment [10], 1.14. Further, the z-score in experiment [4] is 1.02 (inactive).

For `C=C(CCCC)/C(=C/C[C@H](OC(C)=O)c1ccc(OCCO)cc1)c1cc(C(=O)OC)ccc1OC`, the composite z-score is 1.58 in experiment [1]; -0.131 in experiment [2]; 0.104 in experiment [3]; 1 in experiment [5]; 0.699 in experiment [6]; -0.616 in experiment [7]. Moreover, the composite z-score in [8] is 0.613; in experiment [9], -0.304; in experiment [10] it was 0.562. The z-score in experiment [4] is 0.0591 (inactive).

Turning to `CC(C)CNC(=O)[C@@]1(c2ccc([N+](=O)[O-])cc2)CC(=O)N(C2CCCCC2)[C@@H]1c1ccc(CO)cc1`, the composite z-score in [1] amounted to 0.388; in experiment [2], 0.368; in [3] it was 0.453; in experiment [5] it was 0.735; in [6], 0.484; in [7] it was 0.103. Further, the composite z-score is 0.0017 in experiment [8], -0.362 in experiment [9] and 0.517 in experiment [10]. In addition, in experiment [4], the z-score was -0.472 (inactive).

In the case of `COc1ccc([Si](C)(C)[C@@H]2[C@@H](CCn3cc([C@H](O)c4ccccc4)nn3)O[C@]3(C(=O)N(Cc4cccc(N5C(=O)c6cccc7cccc5c67)c4)c4ccccc43)[C@H]2C)cc1`, the composite z-score was -0.225 in experiment [1]; -0.0463 in [2]; 0.575 in [3]; -0.365 in experiment [5]; -0.83 in [6]; -1.32 in [7]. Also, the values for the composite z-score in [8], in experiment [9] and in [10] were -0.607, -1.02 and -0.317, respectively. Moreover, the z-score in [4] was 1.41 (inactive).

Turning to `CN(C)CCCC[C@@H]1NC(=O)[C@@H]2C[C@H](C(=O)O)[C@H](c3cccc(OCCO)c3)N2C1=O`, the composite z-score is 1.25 in experiment [1]; -0.336 in experiment [2]; -0.165 in [3]; -0.376 in [5]; -0.461 in experiment [6]; -0.277 in experiment [7]. The composite z-score was -0.306 in [8], 0.333 in [9] and -0.7 in experiment [10]. In experiment [4], the z-score was 0.0013 (inactive).

As for `CC(=O)NCCCC[C@@H]1NC(=O)[C@@H]2C[C@H](C(=O)NCCCCCCN)[C@H](c3cccc(OCCO)c3)N2C1=O`, the composite z-score in [1] was 1.04; in experiment [2] it was 0.504; in [3], 0.61; in experiment [5] it was 0.906; in experiment [6], 0.132; in [7], -0.556. The composite z-score in experiment [8] was -0.309; in experiment [9], -0.733; in experiment [10], 0.288. Also, the z-score in [4] is 0.248 (inactive).

Regarding `Nc1cc(Br)ccc1C(=O)O`, the composite z-score in [1] is -0.0113; in [2], 0.149; in [3], -0.155; in experiment [5], 0.339; in [6], 0.285; in [7], 0.029. For the same compound, the composite z-score in experiment [8] worked out at 0.111; in [9], 0.241; in [10] it was 0.0301. Further, in experiment [4], the z-score is -0.00991 (inactive).

Turning to `COCCOC(=O)N1C(=O)[C@@]2(c3cc(C#CCC(C(=O)OC)C(=O)OC)ccc31)[C@H](C(=O)NC[C@H](O)c1ccccc1)[C@H]1C(=O)O[C@H](c3ccccc3)[C@H](c3ccccc3)N1[C@@H]2c1ccc(OCCO)cc1`, the composite z-score in [1] was 1.18; in experiment [2] it was -0.0002; in experiment [3] it was -0.132; in experiment [5], 1.04; in experiment [6], 1.35; in experiment [7] it was 0.97. Also, the figures for the composite z-score in experiment [8], in experiment [9] and in [10] were 1.09, 0.909 and 0.534, respectively. The z-score in [4] is 0.28 (inactive).

With `O=C1O[C@H](c2ccccc2)[C@H](c2ccccc2)N2[C@H]1[C@@H](C(=O)N1CCCCCCC1)[C@]1(C(=O)Nc3ccc(C#CC4(O)CCCCCC4)cc31)[C@H]2c1ccccc1OCCO`, the composite z-score in [1] came to 2.09; in experiment [2] it was 3.17; in [3] it was 1.7; in [5], 1.56; in experiment [6] it was 1.48; in experiment [7], 1.96. The figures for the composite z-score in experiment [8], in experiment [9] and in experiment [10] were 1.77, 2.77 and 1.69, respectively. For the same compound, the z-score in experiment [4] is -0.0867 (inactive).

For `COCCOC(=O)N1C(=O)[C@@]2(c3cc(C#CC4(O)CCCCCC4)ccc31)[C@H](c1ccc(OCCO)cc1)N1[C@H](c3ccccc3)[C@H](c3ccccc3)OC(=O)[C@H]1[C@@H]2C(=O)Nc1nc2ccccc2s1`, the composite z-score in experiment [1] is 1.41; in experiment [2], 0.722; in [3], 0.208; in experiment [5] it was 1.05; in experiment [6], 0.522; in experiment [7], 0.538. The figures for the composite z-score in experiment [8], in [9] and in [10] were 1.33, 0.559 and 0.308, respectively. For the same compound, the z-score in experiment [4] is 0.268 (inactive).

On to `CCOC(=O)C1=C[C@@H](C(C)(C)C)N(S(=O)(=O)c2ccc(C)cc2)[C@H]1c1ccccc1`, for which the composite z-score in experiment [1] was 0.104; in [2], 1.44; in experiment [3] it was 1.22; in [5] it was 0.982; in experiment [6], 1.29; in experiment [7], 0.591. The composite z-score in [8] is 1.26; in [9], 0.743; in experiment [10] it was 0.556. In addition, the z-score in experiment [4] was 1.07 (inactive).

`COc1ccc([Si](C)(C)[C@H]2[C@H](CCO)O[C@@]3(C(=O)N(Cc4ccc(N5C(=O)c6ccccc6Oc6ccccc65)cc4)c4ccccc43)[C@@H]2C)cc1`: the composite z-score is 0.094 in experiment [1]; -0.0509 in experiment [2]; 0.477 in [3]; -0.94 in experiment [5]; -1.96 in experiment [6]; -0.732 in experiment [7]. In addition, the composite z-score in experiment [8] was -1.25; in [9], -1.02; in experiment [10] it was -0.917. Also, in experiment [4], the z-score is -0.964 (inactive).

In the case of `CO[C@H]1O[C@H](CO)[C@@H](OC(=O)CCc2ccccc2)[C@H](OC(=O)c2cc3ccccc3[nH]2)[C@H]1OC(=O)c1cc2ccccc2[nH]1`, the composite z-score in experiment [1] is 0.757; in [2], -0.118; in [3], -0.0052; in experiment [5], 1.27; in experiment [6] it was 0.828; in experiment [7], 0.543. Moreover, the composite z-score is 0.847 in experiment [8], 0.777 in experiment [9] and -0.108 in [10]. Further, the z-score in experiment [4] is -0.766 (inactive).

As to `CC(C)C(=C=CC[C@H](O)c1cccc(OCCO)c1)CCO`, the composite z-score is 0.899 in experiment [1]; -0.363 in experiment [2]; -0.148 in [3]; 1.18 in experiment [5]; -0.739 in experiment [6]; -0.209 in [7]. Further, the composite z-score is -0.0067 in experiment [8], -0.264 in experiment [9] and 0.148 in experiment [10]. In addition, in experiment [4], the z-score is -1.02 (inactive).

On to `COCC(=C=CC[C@H](O)c1cccc(OCCO)c1)C[C@H](O)COCc1ccccc1`, for which the composite z-score is 1.66 in experiment [1]; 0.39 in experiment [2]; -0.121 in experiment [3]; 1.17 in [5]; 0.677 in experiment [6]; -0.751 in [7]. Further, the composite z-score in experiment [8] is 0.0438; in [9], -0.529; in experiment [10], 1.03. Further, the z-score in experiment [4] is 0.13 (inactive).

Turning to `O=C1C2C=CC(C(O)c3cccc(O)c3)N(Nc3ccccc3)C2C(=O)N1c1ccccc1` (stereo not given), the composite z-score in experiment [1] is -0.131; in experiment [2], 0.305; in [3], 0.272; in experiment [5] it was 0.134; in experiment [6] it was -0.194; in experiment [7], 0.112. Further, the figures for the composite z-score in experiment [8], in experiment [9] and in experiment [10] were -0.0752, -0.347 and 0.959, respectively. The z-score in experiment [4] is -0.664 (inactive).

Consider `COC(=O)C1=CC(CCCO)=CC(C)N(Cc2cccc(OC(F)(F)F)c2)C=C1C(=O)OC` (stereo not given), for which the composite z-score in experiment [1] was 0.325; in experiment [2] it was 0.116; in experiment [3], 0.259; in experiment [5] it was 0.278; in experiment [6] it was -0.606; in [7] it was -0.94. For the same compound, the composite z-score in experiment [8] was 0.0535; in experiment [9], -0.695; in experiment [10], 0.383. The z-score in experiment [4] is -0.488 (inactive).
